# Source: PubChem (Broad Institute)
# A selection follows.
# aSyn UTR act: Activators via SNCA 5'UTR binding, MLPCN | alpha-synuclein 5'UTR reporter, activators screen | activity score, % (tested at 7.5 µM), hits read low | 300,000 compounds, 7.1% hits | AID 1814; in the data active = activity score below about -60%
# An asterisk follows results filed as active.
SMILES,aSyn UTR act
C/C(=N\NC(=O)c1sccc1C)c1ccncc1,-108*
Cc1ccc2oc(-c3cccc(NC(=O)C4CCCO4)c3)nc2c1 (stereo unspecified),-181*
CCc1ccc(/C=C2\SC(=S)N(CCCC(=O)Nc3ccc(C(=O)O)cc3)C2=O)cc1,109
COc1ccccc1-c1c(C#N)c(N)nc2c1CCc1ccccc1-2,-196*
O=C(Nc1ccc2c(c1)OCCO2)C1CC(c2ccccc2Cl)=NO1 (stereo unspecified),-124*
Cn1nnc2cc(C(=O)Nc3ccccc3F)ccc21,-111*
CCCc1cc(C(=O)Nc2ccc(OC)cc2[N+](=O)[O-])cs1,-100*
CC(=O)Nc1ccc(S(=O)(=O)N2c3ccccc3C(C)=CC2(C)C)cc1,121
C=CCn1c(C)cc(C(=O)COc2nncc3ccccc23)c1C,-123*
Fc1ccccc1C1CCN(Cc2nc(CC3CC3)no2)C1 (stereo unspecified),-82*
O=C(Nc1ccccc1F)C(=O)Nc1cccc2ccccc12,-119*
c1ccc2oc(-c3ccc4nc[nH]c4c3)nc2c1,-135*
Cc1ccc2cc3c(N)c4c(C)ccc(C)c4nc3nc2c1,-77*
O=C(NCc1cccnc1)Nc1ccc(Cl)c(Cl)c1,-110*
CC(C)OC(=O)Cn1nnc2c(cnn2-c2ccccc2)c1=O,-98*
c1ccc(-c2cn3c4c(sc3n2)CCCC4)cc1,117
O=C(Cc1cccs1)Nc1nnc(-c2ccc(F)cc2)s1,-76*
Cc1c(C(=O)Nc2cnccn2)oc2ccccc12,-107*
Cc1ccc(-c2cc(N)n(-c3ccccc3)n2)cc1,-115*
CCCOC(=O)c1ccc(NC(=O)c2cnccn2)cc1,-104*
CSCc1ccc(C(=O)Nc2cccc(C)c2C)cc1,-82*
CC(=O)Nc1ccc2nc(N)sc2c1,-107*
CCCCC(=O)NC(c1ccc(Cl)cc1Cl)c1ccc2cccnc2c1O (stereo unspecified),92
CCOc1ccc(NC(=O)Nc2cccnc2)cc1,-141*
CN(C)c1ccc(N/C=C/C(=O)C(C)(C)C)cc1,-78*
SMILES,aSyn UTR act
Cc1cc(C)c2cc(C(=O)Nc3ccccc3)[nH]c2c1,-81*
O=C(COC(=O)CNC(=O)c1cccs1)Nc1ccccc1C(F)(F)F,-95*
Cc1ccc(N2CN=C(c3ccccc3)NC2=S)cc1,-113*
O=C(O)C1CC=CCC1C(=O)Nc1ccc2c(c1)OCCO2 (stereo unspecified),-73*
c1csc(-c2cn3ccc4ccccc4c3n2)c1,-209*
CC1=C(CO)C(=O)OC([C@@H](C)C2CC[C@H]3C4C[C@H]5O[C@]56[C@@H](O)C=CC(=O)[C@]6(C)C4CC[C@]23C)C1 (stereo partly specified),-91*
Cc1ccc(-n2ncc3c(N4CCN(c5ccccc5)CC4)ncnc32)c(C)c1,-62*
CCC(Oc1ccccc1)C(=O)Nc1nc2ccccc2[nH]1 (stereo unspecified),-66*
O=C(/C=C/c1ccc(F)cc1)N1CCCc2ccccc21,-65*
Cn1cc(Cl)c(C(=O)Nc2nc3ccc(Cl)cc3s2)n1,-197*
O=C(Nc1nnc(-c2ccccc2F)s1)Nc1ccccc1F,-155*
O=C(Nc1ccon1)c1cc2c(s1)CCCC2,-113*
CCN(Cc1ccncc1)C(=O)c1cc(COc2ccc(OC)cc2Cl)on1,-111*
O=C1CCC2S/C(=C/Nc3ccc(C(F)(F)F)cc3)C(=O)N12 (stereo unspecified),99
Cc1nn(Cc2ccc(Cl)cc2)c(C)c1NC(=O)c1cc(-c2ccc3c(c2)OCO3)on1,61
N#Cc1cnc(SCCc2ccccc2)nc1N,-71*
COC(=O)c1c(C)[nH]c(C(=O)/C=C/c2cccc(Cl)c2)c1C,-232*
CC1CCC(NC(=O)c2ccc(NS(=O)(=O)c3ccc4[nH]c(=O)[nH]c4c3)cc2)CC1 (stereo unspecified),-124*
CCOC(=O)c1sc(=NC(=O)c2ccc(C)c(C)c2)n(C)c1C,-283*
CC(C)(C)c1ccc(/C=C/C(=O)Nc2cccnc2)cc1,-232*
CCC(C)c1ccc(NC(=O)N2CCOCC2)cc1 (stereo unspecified),-102*
CCC(C)c1ccc(Nc2ncccc2C#N)cc1 (stereo unspecified),-176*
CS(=O)(=O)N1CCN(c2nc3ccc(Cl)cc3s2)CC1,-99*
CC(C)c1nnc(NC(=O)c2nc(S(=O)(=O)Cc3ccccc3)ncc2Cl)s1,-81*
O=C(CCOc1ccccc1)Nc1ccc(Br)cc1,-113*
SMILES,aSyn UTR act
Cc1nc2ccc3nc(NC(=O)c4ccco4)sc3c2s1,-152*
CC(=O)Nc1nc2cc3c(cc2s1)OCO3,-100*
CC1=C(C(=O)Nc2ccccn2)C(c2ccc(Br)cc2)NC(=S)N1 (stereo unspecified),-106*
Cc1ccc(C(=O)Nc2ccc3c(c2)nc2n3CCSC2)cc1,-67*
Cc1cn(CCC(=O)Nc2ccccc2N2CCOCC2)c2ccccc12,-106*
Cc1ccnc(Nc2nc(-c3ccc(F)cc3)cs2)c1,-162*
CSc1cccc(CN(C)C(=O)C2CCC(=O)N(CCCN3CCCC3=O)C2)c1 (stereo unspecified),-73*
Cc1ccc(C(=O)NC(C#N)=C(Cl)Cl)cc1,-191*
CCC1CCCCN1C(=O)CCCc1ccccc1 (stereo unspecified),-105*
O=C(N/N=C/C(Br)=C/c1ccccc1)NC1CCCCC1,-85*
CC(C)CNC(=O)c1coc(=O)c(Br)c1,-87*
CCN(CC)c1ccc(C=N/C(C#N)=C(\N)C#N)cc1,-138*
CCN(CC)CC(=O)Nc1scc2c1c(=O)oc1ccccc12,-124*
CCN/N=C(\Cc1nc2ccccc2[nH]1)c1ccccc1,-138*
Cc1ccnc(NC(=O)Nc2ccc3c(c2)N(C)C(=O)CS3)c1,-97*
COc1ccccc1NC(=O)Nc1ccc(CC#N)cc1,-115*
O=C(Cn1c(=O)sc2ccccc21)NCc1ccccn1,-68*
COc1cccc(NC(=S)NN=C2CCCCCC2)c1,-146*
N#CC1=C(N)Oc2cc(N)ccc2C1C1CCCCC1 (stereo unspecified),-89*
CC1(C)Cc2nc3sc4c(=O)n(CC(=O)NCc5ccco5)cnc4c3cc2CO1,-100*
Cc1cc(C)cc(N(C(=O)c2cc3ccccc3oc2=O)C2C=CS(=O)(=O)C2)c1 (stereo unspecified),-126*
O=C(N/N=C/c1c(O)ccc2ccccc12)c1[nH]ncc1Br,106
CC(=O)c1ccccc1OCCOCCOCCOc1ccccc1C(C)=O,67
CCN(c1ccccc1)c1ncnc2c1cnn2-c1ccccc1,-150*
CCOC(=O)c1cccc(NC(=O)c2ccco2)c1,-77*
SMILES,aSyn UTR act
COc1ccc(/C=N/Nc2ccccn2)c(OC)c1OC,-92*
O=C(OCCc1ccccc1)c1cc(O)c(O)c(O)c1,-105*
CCN(CC)C(=O)C1CC(c2ccc(OC)cc2)=NO1 (stereo unspecified),-103*
O=C1NCCN/C1=C\C(=O)c1ccc(F)cc1,-81*
Cn1c(=NC(=O)C2=NNC(=O)CC2)sc2ccccc21,60
Cc1ccc(C(=O)/C=C2\NCC(C)NC2=O)cc1 (stereo unspecified),59
O=Cc1ccc2noc(-c3ccc(Cl)cc3)c2c1,-67*
